Key:
Test in all cases: DAPPL (digital affinity profiling via proximity ligation, sequencing); 10 mM Tris-HCl pH 7.5, 50 mM NaCl, 1 mM DTT, 4% glycerol, room temperature, 30 min; GST-TFs on glutathione beads, 16-mer random dsDNA library, 0.1% formaldehyde crosslink after washing; high values mean tight binding
Settings in all cases: protein: recombinant; tags: N-terminal GST; dsDNA, one strand shown
FLI1 = biological target: T1, FLI1 (Homo sapiens, UniProt Q01543 1-452)
T1 sequence: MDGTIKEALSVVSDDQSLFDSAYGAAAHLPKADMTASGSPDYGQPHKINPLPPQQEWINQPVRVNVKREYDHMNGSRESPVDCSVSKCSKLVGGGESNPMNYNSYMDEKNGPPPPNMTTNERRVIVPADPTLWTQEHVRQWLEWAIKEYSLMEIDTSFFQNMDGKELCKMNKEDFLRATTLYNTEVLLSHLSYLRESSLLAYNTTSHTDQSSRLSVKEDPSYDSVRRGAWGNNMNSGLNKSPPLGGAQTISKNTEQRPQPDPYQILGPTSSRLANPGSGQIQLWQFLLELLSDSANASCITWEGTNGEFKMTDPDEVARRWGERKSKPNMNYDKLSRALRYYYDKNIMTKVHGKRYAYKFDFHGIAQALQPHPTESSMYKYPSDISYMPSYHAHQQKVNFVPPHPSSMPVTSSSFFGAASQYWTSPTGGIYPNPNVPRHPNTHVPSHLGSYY
Summary of the method: (§1)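 Human transcription factors carrying a GST fusion were produced in yeast, bound to glutathione beads, tagged with DNA barcodes and pooled together with a tag-only sample. Each pool was held with 200 nmole of a random double-stranded 16-mer DNA library in Tris/NaCl/DTT/glycerol buffer for 30 min at room temperature, then washed, crosslinked in 0.1% formaldehyde, proximity-ligated with BsaI/T4 ligase (1 h, 37 °C), PCR-amplified and sequenced on an Illumina NextSeq500. Binding signal is the read frequency of each hexamer for a given factor divided by its frequency in the tag-only sample.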

ELK1 = biological target: T2, ELK1 (Homo sapiens, UniProt P19419 1-428)
T2 sequence: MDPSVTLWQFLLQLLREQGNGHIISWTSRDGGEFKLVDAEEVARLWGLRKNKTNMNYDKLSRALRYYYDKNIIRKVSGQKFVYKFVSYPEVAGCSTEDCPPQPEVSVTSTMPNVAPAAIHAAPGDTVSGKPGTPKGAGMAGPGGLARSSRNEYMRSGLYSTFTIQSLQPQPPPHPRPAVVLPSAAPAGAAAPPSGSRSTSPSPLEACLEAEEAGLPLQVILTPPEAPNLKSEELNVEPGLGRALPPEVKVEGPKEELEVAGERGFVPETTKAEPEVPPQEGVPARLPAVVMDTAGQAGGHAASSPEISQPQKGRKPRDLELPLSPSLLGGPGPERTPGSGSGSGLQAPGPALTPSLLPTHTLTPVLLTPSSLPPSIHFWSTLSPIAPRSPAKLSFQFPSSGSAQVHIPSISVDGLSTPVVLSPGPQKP
Summary of the method: as §1

GABPA = biological target: T3, GABPA (Homo sapiens, UniProt Q06546 1-454)
T3 sequence: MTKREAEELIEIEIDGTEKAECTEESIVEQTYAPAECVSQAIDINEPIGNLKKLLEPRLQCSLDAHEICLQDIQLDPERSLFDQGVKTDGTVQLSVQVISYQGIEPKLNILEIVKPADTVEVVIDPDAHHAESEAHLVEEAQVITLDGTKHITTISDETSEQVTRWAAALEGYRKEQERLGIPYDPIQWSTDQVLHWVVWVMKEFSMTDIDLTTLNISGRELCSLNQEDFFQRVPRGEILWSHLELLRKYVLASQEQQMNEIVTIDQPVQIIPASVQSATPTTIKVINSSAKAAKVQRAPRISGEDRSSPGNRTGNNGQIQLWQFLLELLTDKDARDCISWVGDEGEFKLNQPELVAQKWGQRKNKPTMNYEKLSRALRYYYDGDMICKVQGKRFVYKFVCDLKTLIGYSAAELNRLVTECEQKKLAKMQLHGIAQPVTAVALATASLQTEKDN
Summary of the method: as §1

ERG = biological target: T4, ERG (Homo sapiens, UniProt P11308 1-479)
T4 sequence: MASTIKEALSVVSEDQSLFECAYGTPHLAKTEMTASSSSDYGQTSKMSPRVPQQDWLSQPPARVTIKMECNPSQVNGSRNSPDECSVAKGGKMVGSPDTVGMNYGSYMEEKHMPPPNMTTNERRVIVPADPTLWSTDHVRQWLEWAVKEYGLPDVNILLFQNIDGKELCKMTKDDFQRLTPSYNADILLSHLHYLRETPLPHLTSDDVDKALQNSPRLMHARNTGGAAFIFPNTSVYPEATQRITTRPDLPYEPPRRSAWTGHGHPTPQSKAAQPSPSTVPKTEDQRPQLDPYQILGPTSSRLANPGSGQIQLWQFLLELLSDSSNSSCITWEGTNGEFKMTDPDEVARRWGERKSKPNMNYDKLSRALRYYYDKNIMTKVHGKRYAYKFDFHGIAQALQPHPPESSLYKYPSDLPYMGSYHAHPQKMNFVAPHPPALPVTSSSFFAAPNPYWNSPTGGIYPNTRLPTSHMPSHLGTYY
Summary of the method: as §1

ELF1 = ELF1 (Homo sapiens, UniProt P32519 1-619)
Summary of the method: as §1

EHF = biological target: T5, EHF (Homo sapiens, UniProt Q9NZC4 1-300)
T5 sequence: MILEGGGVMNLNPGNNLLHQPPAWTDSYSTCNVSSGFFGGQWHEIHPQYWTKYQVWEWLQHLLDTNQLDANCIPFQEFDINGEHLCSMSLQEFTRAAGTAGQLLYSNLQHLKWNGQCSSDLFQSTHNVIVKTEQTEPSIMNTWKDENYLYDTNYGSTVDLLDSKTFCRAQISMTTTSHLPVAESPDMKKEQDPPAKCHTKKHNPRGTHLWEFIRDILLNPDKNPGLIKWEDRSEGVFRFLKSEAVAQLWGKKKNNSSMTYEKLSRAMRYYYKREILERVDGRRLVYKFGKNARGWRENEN
Summary of the method: as §1

SPI1 = SPI1 (Homo sapiens, UniProt P17947 1-270)
Summary of the method: as §1

SPIB = SPIB (Homo sapiens, UniProt Q01892 1-262)
Summary of the method: as §1

ELK3 = biological target: T6, ELK3 (Homo sapiens, UniProt P41970 1-407)
T6 sequence: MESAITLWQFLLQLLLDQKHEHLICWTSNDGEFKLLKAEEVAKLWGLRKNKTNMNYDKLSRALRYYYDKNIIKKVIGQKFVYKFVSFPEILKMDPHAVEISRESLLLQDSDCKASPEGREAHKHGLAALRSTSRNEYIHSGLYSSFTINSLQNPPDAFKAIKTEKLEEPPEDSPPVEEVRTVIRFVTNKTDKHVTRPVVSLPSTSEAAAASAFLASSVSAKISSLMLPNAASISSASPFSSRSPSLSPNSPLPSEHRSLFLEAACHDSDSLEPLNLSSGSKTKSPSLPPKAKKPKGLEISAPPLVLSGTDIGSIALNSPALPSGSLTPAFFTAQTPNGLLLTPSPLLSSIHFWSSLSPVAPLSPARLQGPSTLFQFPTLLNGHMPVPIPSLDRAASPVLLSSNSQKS
Summary of the method: as §1

Sequence of SPIB (Q01892 whole entry): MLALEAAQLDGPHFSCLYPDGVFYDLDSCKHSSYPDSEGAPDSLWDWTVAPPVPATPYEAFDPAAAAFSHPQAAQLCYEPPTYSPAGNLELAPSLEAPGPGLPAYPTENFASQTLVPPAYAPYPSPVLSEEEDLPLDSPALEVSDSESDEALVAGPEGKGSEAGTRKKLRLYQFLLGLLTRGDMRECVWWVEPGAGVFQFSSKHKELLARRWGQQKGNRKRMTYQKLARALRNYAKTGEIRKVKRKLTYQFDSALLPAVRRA
Sequence of ELF1 (P32519 whole entry): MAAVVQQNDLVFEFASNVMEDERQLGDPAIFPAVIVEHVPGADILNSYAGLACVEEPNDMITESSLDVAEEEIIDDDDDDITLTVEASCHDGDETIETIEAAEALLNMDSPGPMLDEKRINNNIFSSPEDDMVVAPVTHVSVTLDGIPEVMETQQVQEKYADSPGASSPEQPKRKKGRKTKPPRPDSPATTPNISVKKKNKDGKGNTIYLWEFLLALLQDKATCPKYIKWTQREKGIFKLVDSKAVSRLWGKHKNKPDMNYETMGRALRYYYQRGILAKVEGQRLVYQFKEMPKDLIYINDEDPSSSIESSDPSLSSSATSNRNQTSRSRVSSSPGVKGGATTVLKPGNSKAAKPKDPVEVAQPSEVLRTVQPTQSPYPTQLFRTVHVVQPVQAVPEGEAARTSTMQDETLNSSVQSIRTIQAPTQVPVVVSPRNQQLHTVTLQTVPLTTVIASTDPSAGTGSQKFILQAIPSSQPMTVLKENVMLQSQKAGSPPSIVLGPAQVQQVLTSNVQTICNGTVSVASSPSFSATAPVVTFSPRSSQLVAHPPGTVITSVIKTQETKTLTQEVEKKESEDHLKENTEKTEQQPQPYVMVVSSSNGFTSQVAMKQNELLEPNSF

Sequence	binding signal (FLI1)	binding signal (ELK1)	binding signal (GABPA)	binding signal (ERG)	binding signal (ELF1)	binding signal (EHF)	binding signal (SPI1)	binding signal (SPIB)	binding signal (ELK3)
TCTATA	1.09 fold enrichment (6-mer frequency, TF over GST control)	1.13 fold enrichment (6-mer frequency, TF over GST control)	1.11 fold enrichment (6-mer frequency, TF over GST control)	1.02 fold enrichment (6-mer frequency, TF over GST control)	1.26 fold enrichment (6-mer frequency, TF over GST control)	1.07 fold enrichment (6-mer frequency, TF over GST control)	1.07 fold enrichment (6-mer frequency, TF over GST control)	1.15 fold enrichment (6-mer frequency, TF over GST control)	1.17 fold enrichment (6-mer frequency, TF over GST control)
ATTGAA	1.07 fold enrichment (6-mer frequency, TF over GST control)	1.16 fold enrichment (6-mer frequency, TF over GST control)	1.07 fold enrichment (6-mer frequency, TF over GST control)	1.05 fold enrichment (6-mer frequency, TF over GST control)	1.06 fold enrichment (6-mer frequency, TF over GST control)	1.03 fold enrichment (6-mer frequency, TF over GST control)	1.04 fold enrichment (6-mer frequency, TF over GST control)	1.09 fold enrichment (6-mer frequency, TF over GST control)	1.11 fold enrichment (6-mer frequency, TF over GST control)
AAATGC	1.17 fold enrichment (6-mer frequency, TF over GST control)	1.29 fold enrichment (6-mer frequency, TF over GST control)	1.25 fold enrichment (6-mer frequency, TF over GST control)	1.3 fold enrichment (6-mer frequency, TF over GST control)	1.25 fold enrichment (6-mer frequency, TF over GST control)	1.25 fold enrichment (6-mer frequency, TF over GST control)	1.48 fold enrichment (6-mer frequency, TF over GST control)	1.18 fold enrichment (6-mer frequency, TF over GST control)	1.18 fold enrichment (6-mer frequency, TF over GST control)
CACACA	1.17 fold enrichment (6-mer frequency, TF over GST control)	1.08 fold enrichment (6-mer frequency, TF over GST control)	1.14 fold enrichment (6-mer frequency, TF over GST control)	1.15 fold enrichment (6-mer frequency, TF over GST control)	1.16 fold enrichment (6-mer frequency, TF over GST control)	1.19 fold enrichment (6-mer frequency, TF over GST control)	1.07 fold enrichment (6-mer frequency, TF over GST control)	1.17 fold enrichment (6-mer frequency, TF over GST control)	1.2 fold enrichment (6-mer frequency, TF over GST control)
CTGCAC	1.2 fold enrichment (6-mer frequency, TF over GST control)	1.29 fold enrichment (6-mer frequency, TF over GST control)	1.12 fold enrichment (6-mer frequency, TF over GST control)	1.13 fold enrichment (6-mer frequency, TF over GST control)	1.21 fold enrichment (6-mer frequency, TF over GST control)	1.3 fold enrichment (6-mer frequency, TF over GST control)	1.19 fold enrichment (6-mer frequency, TF over GST control)	1.15 fold enrichment (6-mer frequency, TF over GST control)	1.12 fold enrichment (6-mer frequency, TF over GST control)
TGTCAC	1.15 fold enrichment (6-mer frequency, TF over GST control)	1.11 fold enrichment (6-mer frequency, TF over GST control)	1.22 fold enrichment (6-mer frequency, TF over GST control)	1.11 fold enrichment (6-mer frequency, TF over GST control)	1.23 fold enrichment (6-mer frequency, TF over GST control)	1.22 fold enrichment (6-mer frequency, TF over GST control)	1.21 fold enrichment (6-mer frequency, TF over GST control)	1.31 fold enrichment (6-mer frequency, TF over GST control)	1.2 fold enrichment (6-mer frequency, TF over GST control)
CCTTAT	1.53 fold enrichment (6-mer frequency, TF over GST control)	1.34 fold enrichment (6-mer frequency, TF over GST control)	1.48 fold enrichment (6-mer frequency, TF over GST control)	1.45 fold enrichment (6-mer frequency, TF over GST control)	1.39 fold enrichment (6-mer frequency, TF over GST control)	1.57 fold enrichment (6-mer frequency, TF over GST control)	1.6 fold enrichment (6-mer frequency, TF over GST control)	1.49 fold enrichment (6-mer frequency, TF over GST control)	1.28 fold enrichment (6-mer frequency, TF over GST control)
